Assay outcomes: PubChem, The Scripps Research Institute Molecular Screening Center
This is a sample that favours compounds with a hit; in the whole collection about 2% have one here.
M4 ag: human M4 muscarinic receptor agonists, primary screen, CHO-K1 cells, Fluo-8 calcium fluorescence. CHO-K1 hM4/Gqi5; vehicle 0%, full acetylcholine response 100%. Muscarinic acetylcholine receptor M4 (Homo sapiens), P08173. hit rate 0.14% among 360,000. activation, % at 3 µM;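 active means activation above the run mean over all test wells plus 3 SD, cut at about 32% in these data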;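 further: peak over basal fluorescence ratio per well then scaled between controls; 0% = DMSO wells and 100% = acetylcholine at EC100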
Target sequence (P08173 whole entry, looked up): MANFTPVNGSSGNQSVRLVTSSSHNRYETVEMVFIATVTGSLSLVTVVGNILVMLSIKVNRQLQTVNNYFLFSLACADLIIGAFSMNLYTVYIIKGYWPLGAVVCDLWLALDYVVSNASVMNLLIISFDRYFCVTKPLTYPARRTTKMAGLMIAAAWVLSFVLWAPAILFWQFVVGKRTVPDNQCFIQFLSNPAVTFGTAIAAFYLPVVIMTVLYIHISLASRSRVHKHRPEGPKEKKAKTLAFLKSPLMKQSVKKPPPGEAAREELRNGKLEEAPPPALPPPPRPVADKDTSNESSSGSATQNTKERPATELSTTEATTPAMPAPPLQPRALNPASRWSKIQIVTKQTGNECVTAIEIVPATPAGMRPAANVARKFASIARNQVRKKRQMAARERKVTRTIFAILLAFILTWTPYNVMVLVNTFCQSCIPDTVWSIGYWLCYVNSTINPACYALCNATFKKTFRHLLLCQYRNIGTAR
M1 ag parental: counter-screen for M1 agonists: effect in parental CHO-K1 cells; Fluo-8 calcium fluorescence; scaled to maximal ATP response, vehicle zero; activation, % at 3 µM; hit rate 0.48% among 360,000; AID 602248, 2012; in the data active means activation above about 15%;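 further: untransfected CHO-K1 host cells lacking M1 receptor as counterscreen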
CHRM4 PAM: human M4 muscarinic receptor positive allosteric modulators, primary screen, CHO-K1 cells, Fluo-8 calcium fluorescence; hit rate 0.4% among 360,000; CHO-K1 hM4/Gqi5, ACh EC20; 0% = ACh EC20, 100% = maximal ACh; activation, % at 3 µM; Muscarinic acetylcholine receptor M4 (Homo sapiens), P08173; AID 624126, 2012;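 active means activation above its plate's cutoff, the mean activation of sample wells plus 3 SD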
CHO-K1 Ca antag: nonselective inhibitor or artifact in parental CHO-K1 cells. hit rate 0.6% among 360,000. ATP-induced calcium, Fluo-8 fluorescence. AID 602250. inhibition, % at 3 µM;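 active means inhibition above a per-plate cutoff, the plate's mean sample inhibition plus 3 SD, cut at about 24% in these data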;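 further: 0% = DMSO plus EC80 ATP and 100% = DMSO alone without ATP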
M1 PAM parental: nonselective calcium activators in parental CHO-K1 cells, primary screen, counter-screen for M1 PAM project, cell-based, Fluo-8 calcium fluorescence, full deck, 1536-well; ATP EC20; 0% at ATP EC20, 100% at ATP max; activation, % at 3 µM; hit rate 0.02% among 360,000; AID 602247, 2012;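 active means activation above the run cutoff, the mean activation of all test compounds plus 3 SD, cut at about 40% in these data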;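 further: peak over basal fluorescence ratio in a 140 s read after ATP addition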
M4 antag: human M4 muscarinic receptor antagonists, primary screen, CHO cells, Fluo-8 calcium fluorescence | Muscarinic acetylcholine receptor M4 (Homo sapiens), P08173 | CHO-hM4 cells, ACh EC80 | inhibition, % at 3 µM | hit rate 0.73% among 360,000;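 active means inhibition above its plate's cutoff, the mean inhibition of sample wells plus 3 SD, cut at about 27% in these data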;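 further: 0% = acetylcholine EC80 with DMSO and 100% = DMSO without agonist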
Active calls of the source: *; ! = not confirmed by another sample.

SMILES	M4 ag	M1 ag parental	CHRM4 PAM	CHO-K1 Ca antag	M1 PAM parental	M4 antag
CC(C)c1cc(CNC(=O)c2cc(COc3cncc(Cl)c3)on2)on1	4.8	15.5*	1.0	10.5	-12.2	3.8
COc1ccc(C(=O)N2c3ccc(F)cc3CCC2C)cc1OC (stereo not drawn)	0.9	0.1	-7.2	15.5	-5.8	-1.0
CCn1c(=O)cc(SCC(=O)Nc2ccc3c(c2)OCO3)c2ccccc21	-0.8	1.8	12.7	-14.6	10.6	6.6
COc1ccccc1CN1C[C@@H]2C[C@@H](c3[nH]c4c(C)cccc4c3C)N3CCC[C@@]23C1=O	15.6	15.4*	3.8	-24.0	31.4	-12.1
C=CCN(C(=O)CCC(=O)Nc1cc(C)on1)C(C(=O)NC1CCCC1)c1cccnc1 (stereo not drawn)	-0.2	-0.4	-5.7	23.8*	-6.8	4.1
COc1cccc(C(c2nnnn2C2CCCC2)N2CCN(C/C=C/c3ccccc3)CC2)c1OC (stereo not drawn)	3.0	-0.3	-15.3	-15.3	16.1	31.3*
CCOC(=O)N1CCC(NC(=O)c2cc(S(=O)(=O)N3CCCC3)cn2C)CC1	0.6	0.0	9.6	25.9*	-8.2	1.5
CCCCNc1c(-c2ccc(SC3CCCCC3)c(OC)c2)nc2ccc(C)cn12	4.0	-0.4	-5.4	-3.5	-17.3	35.3*!
Nc1nc(SCC(=O)Nc2c(Br)cc([N+](=O)[O-])cc2Br)n[nH]1	0.3	0.3	-4.6	29.1*	-1.0	4.0
CC[C@]12c3[nH]c4ccccc4c3CCN1C(=O)C(CC(=O)NCC13CC4CC(CC(C4)C1)C3)C[C@@H]2C(=O)N1CCN(C(=O)c2ccco2)CC1 (stereo partly drawn)	5.9	0.9	-16.6	0.1	-0.9	32.5*
Oc1ccc(C23CCCC2C2(CCCC2)c2ccc(O)cc2O3)c(O)c1 (stereo not drawn)	59.4*	23.6*	-14.2	7.0	1.5	22.6
NCC1OC(n2cnc3c(N)ncnc32)CC1O (stereo not drawn)	0.2	0.5	3.1	-7.3	-5.0	-1.4
CC(=O)Oc1ccccc1N1C(=O)c2ccc(C(=O)O)cc2C1=O	1.5	0.1	27.7	7.8	-5.0	31.0*
CCC(Sc1nc2cc3c(cc2c(=O)n1Cc1ccco1)OCO3)C(=O)Nc1ccccc1OC (stereo not drawn)	-0.5	-0.1	0.5	-3.9	16.4	8.2
COC(=O)c1ccc(-c2noc(CN3CCCCC3c3nccn3C)n2)cc1 (stereo not drawn)	0.7	-0.1	-18.6	2.0	-1.3	11.9
C=CCN1C(=O)S/C(=C\c2ccc(N3CCOCC3)cc2C)C1=O	5.4	1.8	27.3*	6.7	3.5	-6.4
CN(C)c1ccc(N=c2sc3ccccc3n2C)cc1	-1.9	-0.4	5.1	-19.7	-0.7	-12.7
O=C(Nc1ccc(Cl)c(S(=O)(=O)N2CCCCC2)c1)C1=COCCO1	2.5	1.9	10.9	-9.9	5.3	-12.5
O=C(NCCN1CCN(S(=O)(=O)c2ccc(F)cc2)CC1)C(=O)NCc1ccccc1	5.1	3.4	2.8	24.0*	0.1	-10.4
CCCc1ncc(C(O)(c2ccccc2)c2ccc(C)cc2)n1C (stereo not drawn)	2.8	2.4	-18.8	-8.6	25.2	50.2*
COc1ccc(OC)c(NP2(=O)OCC(C)([N+](=O)[O-])CO2)c1 (stereo not drawn)	0.9	0.8	10.1	-8.7	3.3	-2.1
CCOC(=O)c1c(NC(=S)NC(C)=O)sc(C)c1C	0.7	0.3	32.0*	-13.5	24.3	-8.3
CCOC(=O)C1=C(COC(=O)CNS(=O)(=O)c2ccc(NC(C)=O)cc2)NC(=O)NC1C (stereo not drawn)	1.6	0.7	22.4*	-5.3	14.2	-5.4
Cn1c(COc2ccccc2O)[n+](C)c2ccccc21	1.6	0.4	-1.4	-7.4	13.8	-14.1
CCOc1ccc(NC(=O)CN2CCN(C3c4ccccc4-c4ccccc43)CC2)cc1	-0.4	0.4	2.0	-4.4	2.2	6.9
SMILES	M4 ag	M1 ag parental	CHRM4 PAM	CHO-K1 Ca antag	M1 PAM parental	M4 antag
CCOc1ccccc1NC(=O)Nc1ccc2c(c1)CCC2	0.2	0.0	19.9*	-9.8	-6.4	-3.8
CN(C)c1ccc(/C=N/NS(=O)(=O)c2ccc(Br)cc2)cc1	-0.6	0.3	-6.5	-6.5	-0.2	-2.5
CC(C)CCN1CCC[C@]2(N[C@H](c3ccc(C(F)(F)F)cc3)[C@@H]3C(=O)N(Cc4ccccc4)C(=O)[C@@H]32)C1=O	-0.8	5.1	8.5	-4.8	24.4	-11.7
Cn1c(SCCC#N)nnc1-c1ccccc1F	0.6	0.9	-1.4	-11.9	7.3	3.7
CN(C)S(=O)(=O)c1ccc(C(=O)NCc2nnc(SCC(=O)NCc3ccco3)o2)cc1	1.4	0.6	3.0	-3.1	7.0	-6.5
CCOC(=O)N1CCC(N2CCN(C3CCCC3)C(CCO)C2)CC1 (stereo not drawn)	0.9	1.5	-21.2	-6.0	25.9	79.8*
O=C(Nc1cccc(NC(=O)c2ccccc2Cl)c1)c1ccc([N+](=O)[O-])o1	23.9	17.0*	-8.9	4.1	-10.2	13.7
N=c1c2ccccc2nc2n1CCCCC2	0.0	-0.1	-13.8	33.6*	-9.6	13.3
CC(=O)c1ccc(S(=O)(=O)NCc2ccc(C(=O)NCC(c3ccccc3)N(C)C)cc2)cc1 (stereo not drawn)	1.4	1.7	-18.9	-13.9	5.6	15.3
COc1ccc(C(CNC(=O)c2oc3ccc(Br)cc3c2C)N2CCCCC2)cc1 (stereo not drawn)	-0.8	-0.1	-3.5	-7.0	13.4	1.4
CCOc1ccc(NC(=O)C[n+]2ccc(N(C)C)cc2)cc1	0.5	11.3	-1.1	5.3	10.8	8.9
Cc1cc(C)cc(NCc2cc3c(cc2[N+](=O)[O-])OCO3)c1	-1.2	-0.2	-0.9	-1.9	-7.6	1.1
O=C(CN1CCN(c2ccc([N+](=O)[O-])cc2)CC1)c1ccccc1	2.3	2.3	-16.1	3.0	12.7	29.0*
CCOC(=O)CSc1nc2c(sc(=S)n2-c2ccccc2OC)c(=O)n1-c1ccccc1OC	0.2	-1.4	-8.7	-3.3	-1.3	-8.5
CSc1nncc(-c2ccccc2)n1	2.7	0.2	6.3	-9.1	-12.6	2.6
CCCCn1c(=O)[nH]c2nc3cc(NC(C)=O)ccc3nc2c1=O	7.4	2.1	-3.3	-9.0	-7.6	2.9
COc1ccccc1OCC(O)CN1CCN(CC(=O)Nc2c(C)cccc2C)CC1 (stereo not drawn)	2.3	0.9	-1.6	-8.3	-2.1	28.3*!
COc1cccc(-c2nc3ccc(O)cc3c(=O)o2)c1	-0.1	-0.6	4.7	-9.3	-2.2	13.6
O=C(Nc1nc2nccc(-c3ccccc3)n2n1)c1ccccc1	-1.5	-0.1	-16.2	0.3	-14.6	100.1*
Cc1cccc(OCC(=O)OCC(=O)c2c(N)n(C)c(=O)n(C)c2=O)c1C	0.2	0.0	-3.0	-8.1	15.1	-0.8
